# Most compounds without a hit are left out; they make up all but 18% or so of the library.
# GCN5L2 inh = qHTS Assay for Inhibitors of GCN5L2. Potency, µM (titrated, usually from 58.9 µM), for the others: top-dose activity change, negative = inhibition, most hits filed as inhibitors. AID 504327, 2011. actives 0.21% (n = 390,000). GCN5L2 HAT assay, ThioGlo1 CoA-SH fluorescence
# Target sequence (Q92830 whole entry, looked up): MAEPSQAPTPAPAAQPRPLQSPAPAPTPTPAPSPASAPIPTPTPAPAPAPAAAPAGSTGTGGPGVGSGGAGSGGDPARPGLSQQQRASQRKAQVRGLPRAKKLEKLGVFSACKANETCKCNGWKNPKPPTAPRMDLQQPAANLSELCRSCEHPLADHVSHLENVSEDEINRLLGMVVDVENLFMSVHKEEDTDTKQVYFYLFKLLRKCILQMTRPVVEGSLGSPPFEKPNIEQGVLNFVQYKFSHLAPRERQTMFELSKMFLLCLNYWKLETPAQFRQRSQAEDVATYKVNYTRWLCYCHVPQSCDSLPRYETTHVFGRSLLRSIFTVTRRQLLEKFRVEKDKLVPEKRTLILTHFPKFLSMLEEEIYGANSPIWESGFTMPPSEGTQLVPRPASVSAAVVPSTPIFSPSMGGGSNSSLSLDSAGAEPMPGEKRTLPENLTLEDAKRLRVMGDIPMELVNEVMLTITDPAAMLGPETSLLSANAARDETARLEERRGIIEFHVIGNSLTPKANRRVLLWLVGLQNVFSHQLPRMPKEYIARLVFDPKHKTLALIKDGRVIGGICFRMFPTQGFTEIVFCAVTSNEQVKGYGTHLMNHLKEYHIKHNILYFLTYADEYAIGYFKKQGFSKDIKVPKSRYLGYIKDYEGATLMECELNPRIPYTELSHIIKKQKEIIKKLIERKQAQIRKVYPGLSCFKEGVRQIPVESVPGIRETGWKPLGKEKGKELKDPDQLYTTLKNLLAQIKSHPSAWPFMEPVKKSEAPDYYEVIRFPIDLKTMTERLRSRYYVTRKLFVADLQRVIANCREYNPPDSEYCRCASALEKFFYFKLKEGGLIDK
#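 qHTS, 1536-well. 20nM enzyme, pH 7.5 HEPES/EDTA/Tween-20 buffer; 15 min compound preinc., RT. Start: 75uM H3(1-25), 70uM AcCoA, 50uM ThioGlo1. Read Ex340/Em540 at t=0 (autofluorescence flag) and t=20 min.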
# VDR inh = Inhibitors of the vitamin D receptor (VDR): qHTS | Vitamin D3 receptor (Homo sapiens), P11473 | VDR-SRC2-3 peptide fluorescence polarization, 2 h | Potency, µM, for inactives: max response, negative = inhibition, usual class: inhibitors | actives 0.93% (n = 400,000)
#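 Fluorescence polarization assay measuring small-molecule disruption of VDR binding to the coregulator peptide SRC2-3. Compounds were pin-transferred (23 nl) into the reagent mix and incubated 2 h at room temperature before reading.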
# TDP1 cell CPT = qHTS for Inhibitors of human tyrosyl-DNA phosphodiesterase 1 (TDP1): qHTS in cells in presence of CPT; chicken DT40 Tdp1-/-;hTDP1 cells + 20 nM CPT, ATP luminescence, 48 h; Potency, µM (top dose mostly 46.2 µM), without a hit: at the highest dose activity change, negative = growth inhibition, most hits filed as inhibitors; actives 12% (n = 420,000); AID 686979, 2013; also: nearly all actives have a fitted effect of over 55% in size
#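 Cell growth measured by CellTiter-Glo luminescence after a minimum 48 h, 37 C compound exposure with 20 nM CPT in Tdp1-knockout DT40 cells stably expressing hTDP1, seeded 400/well; qHTS titration format.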
# TDP1 inh = qHTS Assay for Inhibitors of Tyrosyl-DNA Phosphodiesterase (TDP1) | Tyrosyl-DNA phosphodiesterase 1 (Homo sapiens), Q9NUW8 | recombinant TDP1, AlphaScreen DNA substrate cleavage | Potency, µM (titrated, usually from 130 µM), for the others: at the top dose activity change, negative = inhibition, actives largely listed as inhibitors | actives 0.28% (n = 350,000) | AID 485290, 2010; also: nearly all actives have a fitted effect of over 40% in size
#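 Recombinant E. coli-expressed Tdp1 (1 nM) preincubated with compound 15 min at RT, then 5'-biotin/3'-phosphotyrosine-FITC DNA substrate (15 nM) added for 5 min. AlphaScreen beads (10 ug/ml) added, 10 min RT; tyrosine-FITC cleavage read as signal loss.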
# TDP1 cell noCPT = qHTS for Inhibitors of human tyrosyl-DNA phosphodiesterase 1 (TDP1): qHTS in cells in absence of CPT | Potency, µM (doses to about 46.2 µM), for inactives: at the highest dose activity change, negative = growth inhibition, hits mostly inhibitors | DT40 Tdp1-/- hTDP1 cells, no CPT, ATP luminescence, 48 h | actives 15% (n = 420,000); also: nearly all actives have a fitted effect of over 55% in size
#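 Growth kinetics read by CellTiter-Glo luminescence after ≥48 hr at 37 °C. Cells: DT40 Tdp1-/- stably carrying human TDP1, 400 per well, compound exposure in the absence of CPT (DMSO vehicle).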
# PLK1 PBD inh = qHTS for Inhibitors of PLK1-PDB (polo-like kinase 1 - polo-box domain): Primary Screen | Serine/threonine-protein kinase PLK1 (Homo sapiens), P53350 | Plk1 PBD binding of FITC phosphopeptide, fluorescence polarization | Potency, µM, inactives show max response, negative = inhibition, hits mostly inhibitors | actives 2.8% (n = 360,000); also: series mostly up to about 57 µM; nearly all actives have a fitted effect of over 65% in size
# Starred values were filed as active, the others as inactive; u = inconclusive; x = no result shown; [ ] = dose if it differs, or a comment. Calls follow the shape of the dose curve; as a rule, active = well fitted curve in the direction sought with a large enough effect; inconclusive = small, poorly fitted or top-dose-only effect, or another doubt; inactive = no such curve, though single readings can be large; an effect the other way counts as inactive or inconclusive. % is scaled to controls: 0 for no effect and ±100 for the full control effect; potency is read from the fitted curve at half-maximal effect.
SMILES,GCN5L2 inh,VDR inh,TDP1 cell CPT,TDP1 inh,TDP1 cell noCPT,PLK1 PBD inh
CCC(C)c1ccc(N(C(=O)c2ccco2)C(C(=O)NC2CCCC2)c2cccnc2)cc1 (stereo not given),0.3%,20.0%,18.4µM*,5.2%[0.0935 µM],16.4µM*,-6.2%
CCCC(=O)NC1CC(=O)N(c2ccc3c(c2)OCCO3)C1 (stereo not given),2.7%,10.7%,-1.3%,7.8%,-25.4%,x
Cc1c(Cl)cccc1NC(=O)CSc1nc(=O)[nH]c2c1CCC2,1.2%,7.7%,-27.8%,2.6%,-23.7%,x
FC(F)(F)c1ccc(-c2noc(CN3CCCN(C4CCCCC4)CC3)n2)cc1,2.1%,-12.8%,20.6µM*,-2.7%,20.6µM*,-1.2%
CC(=O)Nc1ccc(NS(=O)(=O)c2ccc3c(c2)CC(C)N3C(=O)C2CCC2)cc1 (stereo not given),-3.3%,9.5%,u,0.0%,u,x
Cc1cc(C)c(C#N)c(OCC(=O)c2ccc(Br)cc2)n1,1.2%,8.5%,-18.5%,-5.7%,-22.5%,-5.4%
COc1ccc(NC(=O)C2CCN(S(=O)(=O)c3c(C)noc3/C=C/N(C)C)CC2)cc1,-5.2%,-6.1%,-3.2%,8.1%,9.1%,1.0%
CC(C)C[C@@H](CN1CCC[C@H]1CN1C(=O)C(=O)NC[C@@H]1Cc1ccc(O)cc1)N1C[C@H](Cc2ccccc2)N(CCc2ccccc2)C(=O)C1=O,x,x,u,x,-3.1%,-1.8%
C=CCN1C(=O)CSC1=Nc1ccc(NC(C)=O)cc1,-2.4%,8.4%,9.9%,1.6%,-5.2%,-2.5%
CSc1nc(N2CCN(Cc3ccc4c(c3)OCO4)CC2)c2ccccc2n1,0.5%,-8.4%,u,x,u,-9.8%
COc1ccc(Nc2nc(-c3cc4cccc(OC)c4oc3=O)cs2)cc1,-1.7%,-19.6%,u,1.1%,20.6µM*,-8.3%
Cc1cc2c(c(-c3nc4ccccc4s3)c1)OC(CNC(=O)CCc1cccnc1)C2 (stereo not given),x,x,0.116µM*,x,0.13µM*,x
COc1ccc(S(=O)(=O)N2CC(C(=O)O)Oc3ccccc32)cc1 (stereo not given),12.5%,-13.7%,-3.6%,x,-19.1%,-15.1%
CC(C)(C)C(=O)N(Cc1ccc(Cl)cc1)c1cnccn1,17.7%,5.0%,u,x,11.6µM*,2.7%
CC(C)N(C(=O)[C@H]1C[C@H](CC(=O)NCCC2=CCCCC2)C(=O)N2CCc3c([nH]c4ccc(Cl)cc34)[C@]12C)C(C)C,-12.3%,-17.7%,29.1µM*,0.5%[56.1 µM],25.9µM*,-29.2%
N#CC1=C2SCN(Cc3ccco3)CN2C(=O)CC1c1ccc(Cl)cc1 (stereo not given),-17.5%,u,-15.7%,2.1%,-20.8%,26.7µM*
Cc1ccc(S(=O)(=O)N2[C@@H](c3ccc(Cl)cc3)C(C(=O)O)=CC[C@H]2c2ccc(C(C)C)cc2)cc1,u,-3.6%,u,1.6%,-24.3%,18.9µM*
CCOc1ccccc1NC(=O)Cn1c(=O)ccc2cc(S(=O)(=O)N3CCC(C)CC3)ccc21,-5.8%,-3.0%,u,-1.1%,25.9µM*,x
CCNC(=O)c1cc2c(=O)n3cccc(C)c3nc2n(CCc2ccccc2)c1=N,-3.9%,6.1%,u,1.1%,12.6µM*,-11.2%
Cc1ccc(C(=O)N/C(=C\c2ccc(-c3ccc(Br)cc3)o2)C(=O)NCCCN(C)C)cc1,-4.6%,7.9%,4.61µM*,6.0%,3.26µM*,-6.3%
COCCNC(=S)Nc1cccc2cnccc12,-1.7%,2.2%,-24.0%,2.3%,3.6%,3.5%
COc1ccc(CCNC(=O)c2cn(C)c3ccc(S(=O)(=O)N(C)C)cc3c2=O)cc1OC,-18.7%,-7.3%,-5.4%,7.0%,u,x
CCOc1ccccc1NC(=O)N1CCc2c(sc3c2CCCC3)C1c1ccccc1 (stereo not given),-4.5%,6.2%,u,3.8%,23.1µM*,x
CCC(C)Sc1ccc([C@H]2N[C@@](Cc3ccccc3)(C(=O)OC)[C@H]3C(=O)N(C)C(=O)[C@@H]23)cc1 (stereo not given in full),-16.9%,-15.8%,u,-11.3%,u,1.4%
CN(c1ccccc1)S(=O)(=O)c1ccc(C(=O)N2CCN(c3ccccc3)CC2)cc1,x,x,-1.8%,x,-13.4%,-8.5%
SMILES,GCN5L2 inh,VDR inh,TDP1 cell CPT,TDP1 inh,TDP1 cell noCPT,PLK1 PBD inh
COc1ccc(NC(=O)Nc2sc3nc4n(c(=O)c3c2C)CCC(C)CC4)cc1OC (stereo not given),-4.6%,-0.3%,u,-3.9%,u,x
O=C(NC1CCCC1)C1C(c2ccc(C(F)(F)F)cc2)=Nc2ccccc2N1C(=O)c1cc2ccccc2[nH]1 (stereo not given),x,x,u,x,13µM*,-2.1%
Cc1ccc(NC(=O)CN2C(=O)NC3(CCCCCCC3)C2=O)cc1C,-10.6%,u,9.2µM*,1.2%,u,3.4%
CCOC(=O)C1CCN(S(=O)(=O)c2cc(Br)cc3c2N(C(=O)CC)CC3)CC1,-7.8%,4.2%,2.6%,2.9%,2.8%,x
Cc1cccc(-n2cc(-c3ccccc3)c3c(NC(C)C)ncnc32)c1,7.0%,15.1%,20.6µM*,2.6%,23.1µM*,x
COc1ccc(CN2CCc3ccc(NC(=O)CCc4ccccc4OC)cc3C2)c(O)c1,-1.4%,-0.3%,14.6µM*,5.1%,23.1µM*,2.8%
COCCC1CCCCN1C(=O)c1cc(COc2ccc(C)nc2)on1 (stereo not given),-1.5%,7.8%,20.6µM*,5.7%,23.1µM*,0.8%
O=C(COC(=O)c1ccc(OC(F)F)cc1)NCCC1=CCCCC1,-0.7%,2.7%,-0.6%,-0.7%,-0.2%,-10.6%
COc1ccc(-c2cc(C)no2)cc1S(=O)(=O)NC1CCC(C)CC1 (stereo not given),-5.1%,13.2%,u,5.3%,u,x
COc1ccc(NS(=O)(=O)c2ccc(N/N=C/c3ccc(N4CCOCC4)cc3)c([N+](=O)[O-])c2)cc1,2.5%,5.7%,18.4%,5.5%,u,2.0%
CCN(/C=N/c1sc2c(c1C#N)CCCCC2)CC,-12.2%,-0.7%,u,4.0%,20.6µM*,-3.9%
COc1ccc(NC(=O)c2cc(-c3ccccc3Cl)no2)cc1,-13.7%,-7.2%,-28.1%,1.1%,-27.1%,-6.8%
Cc1ccc(C(Sc2ccccc2)C(Cn2cncn2)C(=O)c2ccccc2)cc1 (stereo not given),-5.1%,-1.0%,u,7.9%,23.1µM*,-0.7%
C[C@H](CO)N1C[C@H](C)[C@@H](CN(C)S(=O)(=O)c2ccc(F)cc2)Oc2c(NC(=O)Nc3ccc(C(F)(F)F)cc3)cccc2C1=O,-11.9%,-0.6%,u,2.1%,u,-8.8%
C=C1C(=O)OC2CC1C(OC(C)=O)CC(C)=CCCC(C)=CCC[C@@]2(C)O (stereo not given in full),-9.8%,35.5µM*,2.91µM*,8.5%[56.1 µM],3.26µM*,x
CCSCCOC(=O)C1=C(C)N(C)C(=O)NC1c1ccc2c(c1)OCO2 (stereo not given),3.3%,-4.3%,-13.5%,x,-12.0%,-13.7%
CCN1C(=O)S/C(=C/c2ccsc2)C1=O,-0.9%,1.1%,-10.2%,0.0%,-20.0%,-4.4%
CCOC(=O)C1=CCN(S(=O)(=O)c2ccccc2Br)C1c1cccc(F)c1 (stereo not given),x,x,u,x,u,4.5%

# Bioassay records: PubChem, National Center for Advancing Translational Sciences (NCATS)
